# Screens from PubChem BioAssay.
# Most compounds without a hit are left out; they make up all but 6.2% or so of the library.
# ATXN2 expr inh = reduces ATXN2 reporter expression in HEK-293 cells | HEK-293 ATXN2-luciferase reporter, luminescence, 24 h | Potency, µM (series often up to 57 µM), for the others: at the top dose activity change, negative = inhibition, usual class: inhibitors | hit rate 0.72% among 360,000; note: % is set by controls: 0 for no effect and ±100 for the full control effect; nearly all actives have a fitted effect of over 55% in size
#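 ATXN2-luciferase reporter cells (luciferase flanked by upstream and downstream ATXN2 gene portions) were treated 24 h at 37 °C with compounds at up to 57 uM. SteadyGlo luminescence gave expression; GF-AFC fluorescence gave viability.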
# HT1080 IDH1KD tx = toxicity to HT-1080 IDH1 knockdown cells (counter line); hit rate 2% among 360,000; AID 686971; Potency, µM (top dose mostly 46.1 µM), inactives show top-dose activity, negative = toxicity, usual class: cytotoxic; HT-1080 IDH1 knockdown viability, ATP luminescence, 48 h;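 note: 0% = DMSO wells and -100% = cell-free medium wells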
#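 Assay cells: HT-1080 with IDH1 knockdown, 750 per well, RPMI/5% FBS. Exposure: 48 h at 37 °C following 2 h pre-incubation. Read: CellTiter-Glo luminescence; fitted concentration-response, curve class assigned.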
# KB-V1 cytotox = KB-V1 MDR subline cytotoxicity; KB-V1 MDR cells viability, CellTiter-Glo, 72 h; Potency, µM (series often up to 46.1 µM), usual class: cytotoxic; hit rate 3.4% among 400,000; note: % is set by controls: 0 for no effect and ±100 for the full control effect; nearly all actives have a fitted effect of over 60% in size
#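 Compound-treated KB-V1 multidrug-resistant cells, 72 h, 37 degrees C; viability by CellTiter-Glo. Fitted qHTS curves give the values.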
# HT1080NT lethal = kills 2HG-producing HT-1080-NT fibrosarcoma cells; HT-1080-NT fibrosarcoma viability, CellTiter-Glo ATP luminescence, 48 h; Potency, µM (highest dose often 46.1 µM), inactives show at the top dose activity, negative = less viability, actives largely listed as cytotoxic; hit rate 1.6% among 360,000;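 note: NT is the 2HG producing partner of a matched IDH1 knockdown line; 0% = DMSO-treated cells and -100% = media-only wells without cells; nearly all actives have a fitted effect of over 55% in size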
#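 Read-out is CellTiter-Glo luminescence after 10 minutes at room temperature, following 48 hours' compound treatment of HT-1080-NT cells (750 cells/well, RPMI, 5% FBS, 37 degrees C).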
# KB-3-1 tox = kills parental KB-3-1 adenocarcinoma cells | KB-3-1 viability, CellTiter-Glo ATP luminescence, 72 h | Potency, µM (doses to about 46.1 µM), hits mostly cytotoxic | hit rate 1.4% among 400,000; note: % is set by controls: 0 for no effect and ±100 for the full control effect; nearly all actives have a fitted effect of over 60% in size
#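 Here the drug-naive KB-3-1 line serves as comparator for MDR sub-line selectivity; cells received compound titrations, 72 h at 37 °C, then CellTiter-Glo readout.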
# S2 tox = viability counter-screen for ATXN expression inhibitors. hit rate 0.49% among 400,000. S2 cells (HEK-293 line with an ATXN2-luciferase reporter) viability, CellTiter-Fluor protease fluorescence, 24 h. AID 651635. Potency, µM (doses to about 56.7 µM), actives largely listed as cytotoxic; note: nearly all actives have a fitted effect of over 40% in size
# * hit, by the source's call; i = inactive; ? = inconclusive; . = no result shown; ! = a repeat was not active. Calls come from the whole dose curve; as a rule, active = well fitted curve in the direction sought with a large enough effect; inconclusive = small, poorly fitted or top-dose-only effect, or another doubt; inactive = no such curve, though single readings can be large; an effect the other way counts as inactive or inconclusive. Potency is the fitted concentration of half-maximal effect.
SMILES,ATXN2 expr inh,HT1080 IDH1KD tx,KB-V1 cytotox,HT1080NT lethal,KB-3-1 tox,S2 tox
COCCn1c(C)cc(C(=O)CSc2nnnn2C2CCCC2)c1C,14µM*,-1%,.,8%,.,i
Cc1cc(C)n(-c2nc(NCCC(C)C)c3c4c(sc3n2)COC(C)(C)C4)n1,3%,10%,2.3µM*,19%,i,?
Cc1cccc(C)c1Nc1c(-c2ccsc2)nc2ccccn12,0%,.,i,.,i,?
COc1ccccc1-c1noc(-c2ccc(N(C)Cc3ccccc3)c([N+](=O)[O-])c2)n1,2%,.,i,.,i,i
O=S1(=O)CCO[C@H]2CCCC[C@@H]2N1Cc1ccc(Cl)cc1,.,.,?,.,i,.
CCc1cccc(C)c1NC(=O)c1cn2c3c(ccc(Cl)c3c1=O)OC(C)C2 (stereo not given),2%,.,i,.,i,i
CN(CC(=O)Nc1ccccc1Cl)C(=O)c1cccc(S(=O)(=O)N2CCN(Cc3ccccc3)CC2)c1,-13%,-6%,?,21µM*,i,i
CC(CNC(=S)Nc1cc(F)cc(F)c1)CSc1ccc(Cl)cc1 (stereo not given),?,?,?,18µM*,i,?
S=c1nc[nH]c2c1ncn2-c1ccc(Cl)cc1,12%,19%,10µM*,6%,?,i
O=C1c2cccc3c([N+](=O)[O-])ccc(c23)C(=O)N1Cc1cccnc1,-36%,12µM*,i,8.2µM*,?,.
CCOc1ccc(NS(=O)(=O)c2ccc(OCC)c3ncccc23)cc1,-6%,10µM*,13µM*,11µM*,?,i
O=C(NCc1cccnc1)c1cnn(-c2ncc3c(n2)-c2ccccc2CCC3)c1C1CC1,.,.,.,.,.,i
COCCNc1nc(SCC(=O)N2CCN(c3ccccc3)CC2)nc2ccccc12,-2%,-18%,9.2µM*,1%,i,i
COc1ccc(-c2nnc(C3CCN(S(=O)(=O)c4cccc(Cl)c4)CC3)o2)cc1,18µM*,.,i,.,?,11µM*
O=C1Nc2c(c(=O)[nH]c(=O)n2-c2ccc(Cl)cc2)C1(NS(=O)(=O)c1ccccc1)C(F)(F)F (stereo not given),-1%,.,?,.,i,i
Cc1ccccc1-c1noc(CCC(=O)Nc2cccc(C)c2C)n1,-2%,.,?,.,i,i
C=CCN1CC[C@@H](O)C(=C)S1(=O)=O,.,.,i,.,i,.
CC1=NN(c2ccccc2)C(=O)/C1=C/C=C/c1ccccc1,?,9.2µM*,?,3.3µM*,?,?
CC1CCc2nc3ncn(Cc4cccc(F)c4)c(=O)c3cc2C1 (stereo not given),21%,.,i,.,i,i
Cc1cc(O)c(-c2cc(C(=O)Nc3ccc(S(=O)(=O)N4CCOCC4)cc3)[nH]n2)cc1C,?,10µM*,?,14µM*,?,i
Oc1cccc(-c2nc3c4c(ncn3n2)-c2ccccc2CC42CCCC2)c1,?,11µM*,7.3µM*,?,i,?
CNc1c(Br)cc(/C=C2\C=C(C(O)c3cc(Br)c(NC)c(Br)c3)c3ccccc32)cc1Br (stereo not given),.,.,i,.,i,.
COc1ccccc1C(=O)NCC(=O)N1CCN(C/C=C/c2ccccc2)CC1,-2%,8%,8.2µM*,-3%,i,i
Cc1ccc(C)c(N(C)C(=O)c2cc3c(s2)-c2ccccc2OC3)c1,-13%,.,?,.,i,i
Cc1cc2nc(-c3ccco3)c(Cc3cccc(Cl)c3)n2c(C)c1Br,?,21µM*,i,29µM*,i,?
SMILES,ATXN2 expr inh,HT1080 IDH1KD tx,KB-V1 cytotox,HT1080NT lethal,KB-3-1 tox,S2 tox
COc1ccc(OCc2cc(C(=O)NCCc3ccccc3)no2)c(Cl)c1,-14%,16µM*,?,?,?,i
O=C(OCc1ccccc1F)c1ccc(-c2nnn(Cc3ccccc3)n2)cc1,2%,.,?,.,i,i
Cc1ccc(NC(=S)NC(=O)c2ccc(F)cc2)cc1S(=O)(=O)Nc1cccc(Cl)c1,?,2.9µM*,7.3µM*,6.5µM*,5.2µM*,?
O=C(Nc1nnc(S(=O)(=O)N2CCCc3ccccc32)s1)c1ccc(Cl)cc1,-4%,.,i,.,?,i
CC(=O)N1c2ccc(S(=O)(=O)NCCc3cccc(C)c3)cc2CC1C (stereo not given),-11%,.,i,.,i,i
Cc1oc(-c2cccc(Cl)c2)nc1CN1CCCC(C(=O)N2CCN(c3ccc(F)cc3)CC2)C1 (stereo not given),?,.,i,.,i,i
Cc1ccc(Oc2ccccc2/C=C2\SC(=O)N(C)C2=O)cc1,-6%,-17%,16µM*,-29%,i,i
O=C(CN1CCN(CC(=O)Nc2ccccc2F)CC1)Nc1ccc(Cl)c(C(F)(F)F)c1,?,.,i,.,i,?
O=C(c1c(F)cccc1F)N(Cc1ccccn1)C1CCCC1,-9%,?,21µM*,-2%,i,i
COc1cc(NC(=O)C23CC4CC(C2)CC(n2cnc([N+](=O)[O-])n2)(C4)C3)cc(OC)c1,11%,5%,21µM*,7%,?,i
CCc1ccc(OCC(=O)N/N=C(\C)c2ccccc2OC(F)F)cc1,-10%,-8%,16µM*,-11%,i,i
Cc1c(NC(=O)C(C)OC(=O)c2cc(-c3cccc4ccccc34)nc3ccccc23)c(=O)n(-c2ccccc2)n1C (stereo not given),-4%,-2%,9.2µM*,-7%,i,i
Cc1cccc(-n2nc(C)c(C(=O)Nc3cc(C)ccc3C)c2-n2cccc2)c1,.,.,i,.,i,.
COc1ccc(C(=O)N2c3ccccc3C(=O)OC2c2ccc3c(c2)OCO3)cc1 (stereo not given),23%,-3%,i,-1%,i,i
O=S(=O)(Nc1ccc(O)c(Sc2nc3ccccc3s2)c1)c1ccc(Cl)cc1,1%,-17%,16µM*,2%,?,i
Cc1nn(Cc2ccccc2)c(Cl)c1C(=O)NCc1ccc(C)n1C,-1%,1%,15µM*,2%,i,?
